# Assay results taken from PubChem BioAssay AID1159580 (chemical genetic matrix, 2015).
# Screen size: about 5,500 compounds; about 2,000 (36%) were called active. Roughly 18% stayed inconclusive and do not appear here. Some of the results follow. Values without a mark were called inactive. Cut-off read from the data, not from the text of the source: active = normalized growth mostly below about 0.91 (no sharp cut-off); inconclusive = no clear call, values can overlap the other calls; inactive = mostly above about 0.92.
# Assay: chemical genetic growth profiling, strain panel (AID 1159580);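 note: tested at 20 µM; growth read once vehicle control cultures reached saturation at 30 °C; 1 = growth at the plate median or of vehicle wells; lower values mean less growth of the strain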
# Conditions: S. cerevisiae deletion strains, growth OD
smiles,measurement,setting,value
COC1C(O)C(O[C@H]2CC[C@]3(C=O)C4C(CC[C@]3(O)C2)[C@@]2(O)CC[C@H](C3=CC(=O)OC3)[C@@]2(C)C[C@H]4OC(C)=O)OC(C)C1OC(C)=O (some centres undefined),normalized growth,"locus YAL021C, strain ccr4, stronger effect = lower value",0.977
same,normalized growth,"locus YAL026C, strain drs2, stronger effect = lower value",1.02
same,normalized growth,"locus YAL030W, strain snc1, stronger effect = lower value",0.977
same,normalized growth,"locus YBL061C, strain skt5, stronger effect = lower value",1.02
same,normalized growth,"locus YBR009C, strain hhf1, stronger effect = lower value",0.973
same,normalized growth,"locus YBR021W, strain FUR4, stronger effect = lower value",1.02
same,normalized growth,"locus YBR023C, strain chs3, stronger effect = lower value",1.01
same,normalized growth,"locus YBR171W, strain sec66, stronger effect = lower value",1.04
same,normalized growth,"locus YBR229C, strain ROT2, stronger effect = lower value",1.02
same,normalized growth,"locus YBR231C, strain swc5, stronger effect = lower value",1
same,normalized growth,"locus YBR279W, strain paf1, stronger effect = lower value",1.01
same,normalized growth,"locus YCL011C, strain gbp2, stronger effect = lower value",1
same,normalized growth,"locus YCL016C, strain dcc1, stronger effect = lower value",1
same,normalized growth,"locus YCL029C, strain bik1, stronger effect = lower value",1.05
same,normalized growth,"locus YCL069W, strain vba3, stronger effect = lower value",1.01
same,normalized growth,"locus YCR088W, strain abp1, stronger effect = lower value",1.02
same,normalized growth,"locus YDL005C, strain med2, stronger effect = lower value",1.01
same,normalized growth,"locus YDL035C, strain GPR1, stronger effect = lower value",1.03
same,normalized growth,"locus YDL040C, strain nat1, stronger effect = lower value",1.03
same,normalized growth,"locus YDL074C, strain BRE1, stronger effect = lower value",1.04
same,normalized growth,"locus YDL101C, strain DUN1, stronger effect = lower value",1.02
same,normalized growth,"locus YDL134C, strain PPH21, stronger effect = lower value",1.03
same,normalized growth,"locus YDL185W, strain tfp1, stronger effect = lower value",1.01
same,normalized growth,"locus YDL192W, strain arf1, stronger effect = lower value",1.03
same,normalized growth,"locus YDR001C, strain nth1, stronger effect = lower value",1.02
same,normalized growth,"locus YDR069C, strain doa4, stronger effect = lower value",0.951
same,normalized growth,"locus YDR101C, strain arx1, stronger effect = lower value",1.04
same,normalized growth,"locus YDR137W, strain rgp1, stronger effect = lower value",1.04
same,normalized growth,"locus YDR159W, strain sac3, stronger effect = lower value",0.966
same,normalized growth,"locus YDR162C, strain NBP2, stronger effect = lower value",1.06
same,normalized growth,"locus YDR195W, strain ref2",1.01
same,normalized growth,"locus YDR297W, strain sur2, stronger effect = lower value",0.956
same,normalized growth,"locus YDR318W, strain mcm21, stronger effect = lower value",1.03
same,normalized growth,"locus YDR334W, strain swr1, stronger effect = lower value",1.02
same,normalized growth,"locus YDR335W, strain msn5, stronger effect = lower value",0.982
same,normalized growth,"locus YDR388W, stronger effect = lower value",1.07
same,normalized growth,"locus YDR392W, strain spt3, stronger effect = lower value",1.04
same,normalized growth,"locus YDR502C, strain sam2, stronger effect = lower value",1.03
same,normalized growth,"locus YEL003W, strain gim4, stronger effect = lower value",1.02
same,normalized growth,"locus YEL037C, strain rad23, stronger effect = lower value",1.01
same,normalized growth,"locus YEL061C, strain CIN8 (second series), stronger effect = lower value",1.02
same,normalized growth,"locus YER015W, strain faa2, stronger effect = lower value",1
same,normalized growth,"locus YER016W, strain bim1, stronger effect = lower value",1.01
same,normalized growth,"locus YER110C, stronger effect = lower value",1.09
same,normalized growth,"locus YER111C, strain swi4, stronger effect = lower value",1.02
same,normalized growth,"locus YER155C, strain BEM2 (second series), stronger effect = lower value",1.04
same,normalized growth,"locus YER155C, strain BEM2, stronger effect = lower value",1.03
same,normalized growth,"locus YER167W, strain BCK2, stronger effect = lower value",1.03
same,normalized growth,"locus YFR010W, strain ubp6, stronger effect = lower value",1.04
same,normalized growth,"locus YGL078C, strain dbp3, stronger effect = lower value",1.03
same,normalized growth,"locus YGL167C, strain pmr1, stronger effect = lower value",1.02
same,normalized growth,"locus YGL173C, strain kem1, stronger effect = lower value",1.03
same,normalized growth,"locus YGL227W, strain vid30, stronger effect = lower value",1.02
same,normalized growth,"locus YGL240W, strain doc1, stronger effect = lower value",0.973
same,normalized growth,"locus YGL248W, strain PDE1, stronger effect = lower value",1.04
same,normalized growth,"locus YGL253W, strain hxk2, stronger effect = lower value",0.984
same,normalized growth,"locus YGR135W, strain pre9, stronger effect = lower value",1.03
same,normalized growth,"locus YGR252W, strain gcn5, stronger effect = lower value",1.22
same,normalized growth,"locus YHR013C, strain ard1, stronger effect = lower value",1.01
same,normalized growth,"locus YHR027C, strain rpn1, stronger effect = lower value",0.996
same,normalized growth,"locus YHR079C, strain IRE1 (second series), stronger effect = lower value",1.01
same,normalized growth,"locus YHR094C, strain hxt1, stronger effect = lower value",1.11 [resistant] (active)
same,normalized growth,"locus YHR129C, strain ARP1, stronger effect = lower value",1.03
same,normalized growth,"locus YHR142W, strain chs7, stronger effect = lower value",1.03
same,normalized growth,"locus YHR200W, strain rpn10, stronger effect = lower value",1.04
same,normalized growth,"locus YIL066C, strain RNR3, stronger effect = lower value",1.04
same,normalized growth,"locus YIL073C, strain SPO22, stronger effect = lower value",1.1
same,normalized growth,"locus YIL125W, strain kgd1, stronger effect = lower value",0.996
same,normalized growth,"locus YIR030C, strain dcg1, stronger effect = lower value",1.01
same,normalized growth,"locus YJL092W, strain hpr5, stronger effect = lower value",1.02
same,normalized growth,"locus YJL095W, strain BCK1 (second series), stronger effect = lower value",0.974
same,normalized growth,"locus YJL095W, strain BCK1, stronger effect = lower value",1.07
same,normalized growth,"locus YJL115W, strain asf1, stronger effect = lower value",1.01
same,normalized growth,"locus YJL129C, strain trk1, stronger effect = lower value",1.04
same,normalized growth,"locus YJL134W, strain LCB3, stronger effect = lower value",1.01
same,normalized growth,"locus YJL154C, strain vps35, stronger effect = lower value",1.01
same,normalized growth,"locus YJL164C, strain tpk1, stronger effect = lower value",1.02
same,normalized growth,"locus YJL166W, strain qcr8, stronger effect = lower value",0.991
same,normalized growth,"locus YJL168C, strain set2, stronger effect = lower value",1.03
same,normalized growth,"locus YJL187C, strain SWE1 (second series), stronger effect = lower value",1.03
same,normalized growth,"locus YJR043C, strain POL32, stronger effect = lower value",1.02
same,normalized growth,"locus YJR075W, strain HOC1, stronger effect = lower value",1.01
same,normalized growth,"locus YKL009W, strain mrt4, stronger effect = lower value",0.959
same,normalized growth,"locus YKL068W, stronger effect = lower value",1.1 [resistant] (active)
same,normalized growth,"locus YKL085W, strain MDH1 (second series), stronger effect = lower value",1.1 [resistant] (active)
same,normalized growth,"locus YKL085W, strain MDH1, stronger effect = lower value",1.1 [resistant] (active)
same,normalized growth,"locus YKL160W, strain elf1, stronger effect = lower value",1.02
same,normalized growth,"locus YKR001C, strain vps1, stronger effect = lower value",1.02
same,normalized growth,"locus YKR026C, strain gcn3, stronger effect = lower value",1.02
same,normalized growth,"locus YKR091W, strain srl3, stronger effect = lower value",1.02
same,normalized growth,"locus YLL001W, strain dnm1, stronger effect = lower value",1.02
same,normalized growth,"locus YLL026W, stronger effect = lower value",1
same,normalized growth,"locus YLL041C, strain sdh2, stronger effect = lower value",0.985
same,normalized growth,"locus YLR027C, strain aat2, stronger effect = lower value",0.979
same,normalized growth,"locus YLR039C, strain RIC1, stronger effect = lower value",1.1
same,normalized growth,"locus YLR058C, strain SHM2, stronger effect = lower value",1.02
same,normalized growth,"locus YLR102C, strain apc9, stronger effect = lower value",1.17 [resistant] (active)
same,normalized growth,"locus YLR221C, strain rsa3, stronger effect = lower value",0.988
same,normalized growth,"locus YLR258W, strain gsy2, stronger effect = lower value",0.973
same,normalized growth,"locus YLR262C, strain YPT6 (second series), stronger effect = lower value",1.05
same,normalized growth,"locus YLR268W, strain sec22, stronger effect = lower value",1.03
same,normalized growth,"locus YLR320W, strain mms22, stronger effect = lower value",1.02
same,normalized growth,"locus YLR342W, strain FKS1, stronger effect = lower value",1.01
same,normalized growth,"locus YLR357W, strain rsc2, stronger effect = lower value",1.03
same,normalized growth,"locus YLR370C, strain arc18, stronger effect = lower value",0.98
same,normalized growth,"locus YLR371W, strain rom2, stronger effect = lower value",1.16 [resistant] (active)
same,normalized growth,"locus YLR384C, strain iki3, stronger effect = lower value",0.987
same,normalized growth,"locus YLR418C, strain cdc73, stronger effect = lower value",1.02
same,normalized growth,"locus YML016C, strain PPZ1, stronger effect = lower value",1.02
same,normalized growth,"locus YML032C, strain rad52, stronger effect = lower value",1.03
same,normalized growth,"locus YML120C, strain ndi1, stronger effect = lower value",0.969
same,normalized growth,"locus YML124C, strain tub3, stronger effect = lower value",1.02
same,normalized growth,"locus YMR058W, strain fet3, stronger effect = lower value",1.02
same,normalized growth,"locus YMR078C, strain ctf18, stronger effect = lower value",1.07
same,normalized growth,"locus YMR125W, strain sto1, stronger effect = lower value",1.02
same,normalized growth,"locus YMR129W, stronger effect = lower value",0.978
same,normalized growth,"locus YMR205C, strain PFK2, stronger effect = lower value",0.986
same,normalized growth,"locus YMR223W, strain ubp8, stronger effect = lower value",1.01
same,normalized growth,"locus YMR231W, strain pep5, stronger effect = lower value",1.02
same,normalized growth,"locus YMR263W, strain SAP30, stronger effect = lower value",1.04
same,normalized growth,"locus YMR307W, strain GAS1, stronger effect = lower value",1.07
same,normalized growth,"locus YNL067W, strain RPL9B, stronger effect = lower value",1.02
same,normalized growth,"locus YNL071W, strain lat1, stronger effect = lower value",1.03
same,normalized growth,"locus YNL209W, strain ssb2, stronger effect = lower value",0.994
same,normalized growth,"locus YNL233W, strain BNI4, stronger effect = lower value",1.04
same,normalized growth,"locus YNL248C, strain rpa49, stronger effect = lower value",1.01
same,normalized growth,"locus YNL250W, strain rad50, stronger effect = lower value",1.04
same,normalized growth,"locus YNL271C, strain bni1, stronger effect = lower value",1.02
same,normalized growth,"locus YNL298W, strain CLA4, stronger effect = lower value",1.07
same,normalized growth,"locus YNL307C, strain MCK1, stronger effect = lower value",1.12 [resistant] (active)
same,normalized growth,"locus YNL322C, strain KRE1 (second series), stronger effect = lower value",1.02
same,normalized growth,"locus YNR049C, strain mso1, stronger effect = lower value",0.972
same,normalized growth,"locus YNR052C, strain pop2, stronger effect = lower value",1.13 [resistant] (active)
same,normalized growth,"locus YOL012C, strain htz1",1.05
same,normalized growth,"locus YOL147C, strain pex11, stronger effect = lower value",1.02
same,normalized growth,"locus YOR001W, strain rrp6, stronger effect = lower value",0.97
same,normalized growth,"locus YOR061W, strain CKA2, stronger effect = lower value",1.04
same,normalized growth,"locus YOR069W, strain VPS5, stronger effect = lower value",1.02
same,normalized growth,"locus YOR070C, strain gyp1, stronger effect = lower value",0.989
same,normalized growth,"locus YOR080W, strain dia2, stronger effect = lower value",1.01
same,normalized growth,"locus YOR083W, strain WHI5, stronger effect = lower value",1.03
same,normalized growth,"locus YOR106W, strain vam3, stronger effect = lower value",1.01
same,normalized growth,"locus YOR136W, strain idh2, stronger effect = lower value",1.03
same,normalized growth,"locus YOR144C, strain elg1, stronger effect = lower value",1.03
same,normalized growth,"locus YOR184W, strain ser1, stronger effect = lower value",1.05
same,normalized growth,"locus YOR265W, strain rbl2, stronger effect = lower value",0.993
same,normalized growth,"locus YOR270C, strain vph1, stronger effect = lower value",1.04
same,normalized growth,"locus YOR290C, strain snf2, stronger effect = lower value",1.03
same,normalized growth,"locus YOR316C, strain cot1, stronger effect = lower value",1.08
same,normalized growth,"locus YPL051W, strain arl3, stronger effect = lower value",1.02
same,normalized growth,"locus YPL078C, strain atp4, stronger effect = lower value",1.01
same,normalized growth,"locus YPL106C, strain sse1, stronger effect = lower value",1.05
same,normalized growth,"locus YPL240C, strain hsp82, stronger effect = lower value",1.01
same,normalized growth,"locus YPL241C, strain CIN2, stronger effect = lower value",1.01
same,normalized growth,"locus YPR119W, strain clb2, stronger effect = lower value",1.11 [resistant] (active)
same,normalized growth,"locus YPR141C, strain kar3, stronger effect = lower value",0.98
same,normalized growth,"locus YPR163C, strain tif3, stronger effect = lower value",1.03
same,normalized growth,"locus YPR167C, strain met16, stronger effect = lower value",1.02
same,normalized growth,"strain wtn01, stronger effect = lower value",1.02
